# Experimental data published in PubChem BioAssay AID2472 (National Center for Advancing Translational Sciences (NCATS), 2010).
# “And” between values parts separate entries of the source, which are not always exact repeats. Equal values may be shown once. Hit rate of the full screen: of about 290,000 compounds, about 2,000 (0.69%) were called active. Shown is part of a subset that was picked to be rich in actives. A number with no mark means an inactive call. Cut-off read from the data, not from the text of the source: active = activity change below about -30%; inactive = the rest, inconclusive results apart.
# Test: qHTS Assay for Inhibitors of Fructose-1,6-bisphosphate Aldolase from Giardia Lamblia: Coupling assay counterscreen
# Conditions: coupling enzyme system counterscreen, AmpLite Red fluorescence; at 58.2 µM (top of the series)
# Outline: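 Final compound at 57.5 uM, incubated 10 min at RT with coupling enzyme reagent (glyceraldehyde-3-phosphate), then 20 min with substrate and AmpLite Red detection. Fluorescence read at 525/598 nm; tests interference with the coupling assay, not aldolase inhibition.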
# % is set by controls: 0 for no effect and ±100 for the full control effect.
row,SMILES,"activity change, negative = inhibition"
1,O=C(CSc1cccc[n+]1[O-])c1ccc(-c2ccccc2)cc1,-0.455%
2,O=C(Nc1nnc(-c2ccccc2F)s1)c1ccccc1F,-1.59%
3,Cc1nc(Nc2ccccc2F)c2nnn(Cc3ccccc3Cl)c2n1,1.81%
4,CC(=O)Nn1cc2c(=O)n(C)c(=O)n(C)c2c1,-0.0563%
5,COC(=O)CC1c2ccccc2C(Cc2ccc(OC)cc2)=C(C)N1C(=O)OC (centres undefined),-0.16%
6,C=CCn1c(CNC(=O)c2ccco2)nnc1SCC(=O)c1ccc(OC)cc1,1.42%
7,Oc1cc2c(cc1O)CN(C(=S)NCCc1ccc(Cl)cc1)CCC2,-10.5%
8,Cc1cc(C(=O)N/N=C/c2ccccn2)c2ccccc2n1,0.262%
9,Cc1ccccc1-n1nc(C)c2cc(C(=O)NC3CC3)sc21,5.2%
10,COc1cccc(C(=O)CC(=O)C(=O)Nc2ccc([N+](=O)[O-])cc2C)c1,-0.191%
11,O=[N+]([O-])c1ccc(C=Nc2ccc(Cl)cc2Cl)s1,-32% (active)
12,COc1ccccc1S(=O)(=O)c1c(C)cc(C)[nH]c1=O,0.55%
13,CCN1C(=O)c2cccc3c(N)ccc1c23,-57.1% (active)
14,Oc1ccc2ccccc2c1C=Nc1ccccc1,-34.9% (active)
15,N#Cc1c(-c2ccccc2)cc(-c2ccccc2)nc1SCC(=O)O,5.25%
16,COc1ccc2c(c1)C(=C(C#N)C#N)C(=O)N2CCc1ccccc1,-35.5% (active)
17,CNC(=S)NNC(=O)c1oc2nc(-c3ccccc3)cc(-c3ccco3)c2c1N,-33.1% (active)
18,CC1(OC(=O)C2CCCC2)C(=O)C=C2C=C(c3ccc(C#N)cc3)OC=C2C1=O (centres undefined),-0.443%
19,CN(CCC(=O)Nc1cc(S(=O)(=O)N(C)C)ccc1Cl)CC(=O)Nc1ccc(F)cc1,0.642%
20,O=C(CN1CCOCC1)N/N=C/c1ccc(-c2ccc(Br)cc2)o1,-3.01%
21,COc1ccc(CC(=O)NCC(=O)N/N=C/c2cc(Br)ccc2OC)cc1,-33.8% (active)
22,Cc1[nH][nH]c(=O)c1C(c1ccc(-c2ccc(Cl)cc2)o1)c1c(C)[nH][nH]c1=O,-48.6% (active)
23,COc1cc(NC(=O)C2CCN(c3cnccn3)CC2)cc(OC)c1,-3.56%

row,SMILES,"activity change, negative = inhibition"
1,O=C(NCc1ccccc1Cl)c1ccc2c(=O)n(CC3CCCO3)c(=S)[nH]c2c1 (centres undefined),2.3%
2,COc1ccccc1C1C(C(N)=O)=C(C)Nc2nc(CCCO)nn21 (centres undefined),1.82%
3,O=C1C2C3C=CC(C3)C2C(=O)N1c1ccc(-c2nc3ccccc3c(=O)o2)cc1 (centres undefined),-9.8%
4,CCN1C(=O)c2cccc3c(S(=O)(=O)Nc4ccccc4O)ccc1c23,-10.8%
5,CCOC(=O)C1(CCOc2ccccc2)CCN(Cc2cc(OC)c(O)cc2Cl)CC1,-3.97%
6,CCOC(=O)c1cc2c(ccn2C)n1CC(=O)N1CCC(C)CC1,-41.2% (active)
7,c1ccc2cc3c(NCCN4CCOCC4)ccnc3cc2c1,-52.2% (active)
8,C=C[C@](C)(O)CCC1C(=C)CCC2[C@@](C)(CO)CCC[C@@]12C (some centres undefined),1.09%
9,O=[N+]([O-])c1ccc(N(CCO)Cc2ccccc2)c([N+](=O)[O-])c1,-1.63%
10,COc1ccc(S(=O)(=O)Nc2c(C)n(C)n(-c3ccccc3)c2=O)cc1,0.385%
11,CC(=O)Oc1cc2c(C(=O)NCCN3CCOCC3)c(C)oc2c2ccccc12,-40.7% (active)
12,COc1ccc2c(c1)C=CC1(O2)N(CCO)c2ccccc2C1(C)C (centres undefined),-47.2% (active)
13,CC1C(=O)C(C)C(c2ccc(O)cc2)NC1c1ccc(O)cc1 (centres undefined),-1.45%
14,Cc1cc(C)cc(NC(=O)NCc2ccccn2)c1,-0.5%
15,COc1ccc(CNC(=O)C(C)NCc2ccccc2Cl)cc1 (centres undefined),-0.161%
16,Cc1cccc(OC(C)C(=O)N2CCc3ccccc3C2)c1 (centres undefined),3.66%
17,CC(=O)Nc1ccc(OCC(=O)NCc2ccc(C)cc2)cc1,0.378%
18,O=C(O)CCC(=O)NCc1ccc(C(=O)O)cc1,3.84%
19,COc1cc(OC)c2c(c1C(CCN1CCCCC1)c1ccc(N(C)C)cc1)OC(=O)CC2c1ccc(N(C)C)cc1 (centres undefined),0.0898%
20,Cc1cc2c(cc1S(=O)(=O)NCc1ccc(Cl)cc1)OCC(=O)N2,1.64%
21,COc1c(O)c2c(=O)cc(OC)c3c4c(OC)cc(=O)c5c(O)c(OC)c6c(c(c1C[C@@](C)(O)[C@H]6C(C)=O)c23)c54,-12.5%
22,Cc1ccc(NC(=O)CN2C(=O)NC(C)(c3ccc(Cl)cc3)C2=O)c(Br)c1 (centres undefined),8.8e-05%
23,COC(=O)CCCC1=CC2=CC(=O)C(C)(OC(=O)c3cccs3)C(=O)C2=CN1CC1CC1 (centres undefined),-36.8% (active) and -32.4% (active)

row,SMILES,"activity change, negative = inhibition"
1,O=C(CC(n1cncn1)C(Cl)(Cl)Cl)c1ccc([N+](=O)[O-])cc1 (centres undefined),-0.311%
2,COC(=O)C1=C(C(=O)OC)[C@@H]2Nc3ccccc3[C@@]23C[C@@H](C(=O)OC)N(S(=O)(=O)c2ccc([N+](=O)[O-])cc2)C3=N1,-1.96%
3,NNC(=O)c1oc2nc(-c3ccccc3)cc(-c3ccco3)c2c1N,-5.04%
4,COC(=O)[C@@]1(Cc2ccc(F)cc2)[C@H]2c3cc(C(=O)N4CCCC4)n(C[C@H](O)CO)c3C[C@H]2CN1C(=O)c1ccccc1,4.89%
5,Cc1cc(C(F)F)n2nc(C(=O)Nc3ccc(S(=O)(=O)NC45CC6CC(CC(C6)C4)C5)cc3)nc2n1,0.756%
6,Oc1ccc2ccccc2c1N=Nc1nccs1,-6.8%
7,CSC(=S)N/N=C/c1c[nH]c2ccccc12,-0.216%
8,CCN1C(=S)N[C@@H](c2cccc(C(F)(F)F)c2)C(C(=O)OC)=C1C,2.17%
9,COC(=O)c1cc2c(ccn2C)n1C,-5.9%
10,CCCCN=C1C([N+](=O)[O-])=CC=C2C1=NC1(CCCCC1)N2O,-41.7% (active)
11,CCCc1c(C(=O)Nc2ccc(F)cc2)cnn1-c1ccccc1,-6.8%
12,CCOC(=O)c1ccccc1CN1C(=O)c2ccccc2S1(=O)=O,-1.95%
13,CC(C(=O)NCCc1ccc(S(N)(=O)=O)cc1)N1C(=O)CC(C)(C)Sc2ccccc21 (centres undefined),5.69%
14,C=CC1=C2C=C(C3CC3)N(CC(C)C)C=C2C(=O)C(C)(OC(=O)c2ccco2)C1=O (centres undefined),-42.6% (active)
15,Cc1ccc(Cn2c(C)c3cnn(CC(=O)NCc4ccccn4)c(=O)c3c2C)cc1,0.293%
16,Cc1ccc(OCc2nc3ccccc3n2C)cc1,-0.274%
17,Cc1ccc(CNC(=O)Cn2cnc(S(=O)(=O)N3CCCCC3)c2)o1,0.0578%
18,O=C(CCCn1c(SCC(=O)c2ccccc2)nc2ccccc2c1=O)NCC1CCCO1 (centres undefined),-0.079%
19,O=c1c2cc(Br)ccc2nc(-c2cccc(Cl)c2)n1O,-2.84%
20,C[n+]1ccc(/C=C/c2c[nH]c3ccccc23)cc1,-48.5% (active)
21,CCCCn1c(SCC(=O)NCC2CCCO2)nc2ccc(N3CCOCC3)cc2c1=O (centres undefined),-43.6% (active)
22,COC(=O)C1=C(C)N(Cc2ccccc2)C2=C3C(=O)N(c4ccccc4)C(=O)C3[C@@](O)(C(=O)OC)C(=O)N2C1c1ccccc1 (some centres undefined),1.55% and 0.598%
23,O=[N+]([O-])c1ccc(Sc2n[nH]c(-c3ccco3)n2)nc1,3.58%

row,SMILES,"activity change, negative = inhibition"
1,COC(=O)c1ccc(CNC(=O)C2CCC(=O)N(Cc3ccccn3)C2)cc1 (centres undefined),0.556%
2,CC(=O)N1CCc2c(sc(NC(=O)CCS(=O)(=O)c3ccccc3)c2C#N)C1,1.84%
3,O=Cc1cn(-c2ccccc2)nc1-c1ccccn1,0.364%
4,COC(=O)c1ccc(OCC(=O)NC(C)(C)C)cc1,-2.25%
5,O=C(Nc1ccccc1N1CCOCC1)c1ccc(OCc2cscn2)cc1,-3.06%
6,COc1ccc(C(=O)CCc2ccccc2O)c(OC)c1,-0.998%
7,Cc1ccc(CNC(=O)C2(C(F)(F)F)C/C(=C\CCO)CCCO2)o1 (centres undefined),3.8%
8,CN1CCN(/N=C2/C(=O)Nc3ccc([N+](=O)[O-])cc32)CC1,-19.1%
9,COCCNC(=O)Nc1ccc2nc(-c3ccco3)c(-c3ccco3)nc2c1,-35% (active)
10,CC1(OC(=O)CCc2ccccc2)C(=O)C=C2C=C(c3ccc(C#N)cc3)N(CCc3ccccn3)C=C2C1=O (centres undefined),-28.3% and -0.189%
11,Cc1cc(C)cc(C#CC2C=CC(Oc3ccc(C4CCCC4)cc3)C(CO)O2)c1 (centres undefined),-0.466%
12,Cc1cccc(OCC(=O)NCCNC(=O)c2cccnc2)c1,0.0752%
13,CC(C)CCC(C)NC(=O)c1ccc2nccnc2c1 (centres undefined),2.87%
14,C[C@@H](O)[C@@H]1NC(=O)[C@H](CCCCN)NC(=O)[C@H](Cc2c[nH]c3ccccc23)NC(=O)[C@H](Cc2ccccc2)NC(=O)[C@H](Cc2ccccc2)NC(=O)[C@H](CC(N)=O)NC(=O)[C@H](CCCCN)NC(=O)[C@@H](NC(=O)[C@@H]2CCCN2)CSSC[C@@H](C(=O)N[C@@H](CCCCN)C(=O)O)NC(=O)[C@H](CO)NC(=O)[C@H](CO)NC(=O)[C@H](Cc2ccccc2)NC1=O,-0.403%
15,COc1ccc(CC(=O)N/N=C/c2cc([N+](=O)[O-])cc(Br)c2O)cc1,8.72%
16,Cc1ccc(OCC(=O)NCCCNC(=O)c2cccnc2)cc1C,-0.615%
17,CCCN1[C@H](C(=O)OC)C[C@@]2(O)[C@@H](O)[C@@H](O)[C@@H](O)C[C@@H]12,-12.1%
18,COc1ccc2cc1Oc1ccc(cc1)C[C@H]1c3cc(c(OC)cc3CCN1C)Oc1c(O)c(OC)cc3c1[C@H](C2)N(C)CC3,3.01%
19,COc1ccc(C2/C=C\CN(Cc3ccco3)C(C)C(=O)N2Cc2ccc(F)cc2)cc1 (centres undefined),-1.36%
20,O=c1o[nH]c(-c2ccccc2)c1N=Nc1c(F)cccc1Cl,5.04%
